{"source": "PubChem BioAssay AID1259313", "about": "(Sanford-Burnham Center for Chemical Genomics, 2017)", "note": "Out of some 340,000 compounds screened, about 8,500 (2.5%) were called active.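 Rule for the calls: active = melting temperature shift of at least 10% of the positive control shift, at one fixed dose; inactive = the rest.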 The sample as a whole holds a higher share of actives than the screen did.", "data": [{"system": "Glutamate receptor ionotropic, NMDA 3A (GRIN3A) ligand-binding domain", "assay": "binders of NR3A ligand-binding domain, primary screen, biophysical, differential scanning fluorimetry, uHTS (AID 1259313)", "conditions": "NR3A LBD differential scanning fluorimetry, at 25 µM, active compounds read high, 0% = protein alone, 100% = glycine-bound protein", "values": [{"smiles": "COc1cccc2c1C(=O)c1c(O)c3c(c(O)c1C2=O)CC(O)(C(C)=NNC(=O)c1ccc(Cl)c(Cl)c1)CC3OC1CC(N)C(O)C(C)O1", "note": "(configuration not stated)", "Tm shift relative to glycine control": "-18.1% (inactive)"}, {"smiles": "O=C(Nc1cccnc1Cl)c1cc(-c2cccc(Cl)c2)on1", "Tm shift relative to glycine control": "-2.35% (inactive)"}, {"smiles": "CC(=O)Nc1ccc(NC(=O)COc2ccc(S(=O)(=O)NC(C)c3ccccc3)cc2)cc1", "note": "(configuration not stated)", "Tm shift relative to glycine control": "0.44% (inactive)"}, {"smiles": "CN(C)S(=O)(=O)N1CCC(Oc2cccc(C(=O)NCCCC3CCCC3)c2)CC1", "Tm shift relative to glycine control": "0.18% (inactive)"}, {"smiles": "COC(=O)c1ccc(COc2cc([N+](=O)[O-])cc3cccnc23)cc1", "Tm shift relative to glycine control": "-1.16% (inactive)"}, {"smiles": "CNC(=S)N1CCC(NC(=O)C(Cc2ccc(F)cc2)NC(C)=O)CC1", "note": "(configuration not stated)", "Tm shift relative to glycine control": "-1.22% (inactive)"}, {"smiles": "O=C(N/N=C/c1ccc([N+](=O)[O-])cc1)c1c[nH]c2ccccc12", "Tm shift relative to glycine control": "26.3% (active)"}, {"smiles": "CC[C@]1(C(=O)OC)[C@H]2C(=O)N(Cc3ccccc3)C(=O)[C@H]2[C@H]2CN=C(SCc3ccccc3)N21", "Tm shift relative to glycine control": "-1.15% (inactive)"}, {"smiles": "CC(NC(=O)c1cc(=O)[nH]c2ccccc12)c1ccc(F)cc1F", "note": "(configuration not stated)", "Tm shift relative to glycine control": "-1.44% (inactive)"}, {"smiles": "O=C(O)c1cc(S(=O)(=O)N2CCCCCC2)c(Cl)cc1Cl", "Tm shift relative to glycine control": "0.9% (inactive)"}, {"smiles": "O=C(CNCCO)NC12CC3CC(CC(C3)C1)C2", "Tm shift relative to glycine control": "-0.61% (inactive)"}, {"smiles": "COc1ccc(CNC(=O)c2cc(=O)c3c(C)cc(C)cc3o2)cc1", "Tm shift relative to glycine control": "-0.39% (inactive)"}, {"smiles": "O=C(N/N=C/c1cccc(O)c1)c1cc2c(ccc3ccccc32)o1", "Tm shift relative to glycine control": "25.4% (active)"}, {"smiles": "C=C(C)Cn1c(C)cc(C)c(S(=O)(=O)c2ccccc2C)c1=O", "Tm shift relative to glycine control": "2.34% (inactive)"}, {"smiles": "Cc1ccc(C(=O)NC2CCCC(C)C2C)cc1S(=O)(=O)N1CCCCC1", "note": "(configuration not stated)", "Tm shift relative to glycine control": "20.8% (active)"}, {"smiles": "COc1ccc(/C(C)=N\\NC(=O)c2ccc(-c3ccccc3)cc2)c(F)c1", "Tm shift relative to glycine control": "19.6% (active)"}, {"smiles": "CC(=O)NCc1ccc(-c2csc(NC(=O)CCCc3nc4ccccc4c(=O)[nH]3)n2)cc1", "Tm shift relative to glycine control": "-1.27% (inactive)"}, {"smiles": "O=C(c1ccc[nH]c1=S)N1CCN(S(=O)(=O)c2ccc(Br)cc2Cl)CC1", "Tm shift relative to glycine control": "-0.43% (inactive)"}, {"smiles": "CC(C)N1CCC(N2CCN(Cc3cccnc3)CC2CCO)CC1", "note": "(configuration not stated)", "Tm shift relative to glycine control": "-1.29% (inactive)"}, {"smiles": "CCOC(=O)N1CCN(C(=O)CSc2nnc(-c3c[nH]c4ccccc34)n2CCOC)CC1", "Tm shift relative to glycine control": "0.55% (inactive)"}, {"smiles": "Cc1onc(-c2ccccc2Cl)c1C(=O)OCC(=O)c1ccccc1", "Tm shift relative to glycine control": "-1.07% (inactive)"}, {"smiles": "C#CCOCCOCCOCCNc1nc(N2CCN(C(=O)C([C@@H](C)CC)n3cc(C(N)COC(=O)C(F)(F)F)nn3)CC2)nc(N2CCN(C(=O)[C@H](CCCCN)n3cc(C(N)CC(C)C)nn3)CC2)n1", "note": "(some centres not stated)", "Tm shift relative to glycine control": "3.3% (inactive)"}, {"smiles": "CC(=O)Nc1ccc(C(=O)NNC(=O)CCCCC(=O)NNC(=O)c2ccc(NC(C)=O)cc2)cc1", "Tm shift relative to glycine control": "-2.46% (inactive)"}, {"smiles": "O=C1CCCC(O)=C1N=Nc1ccc2ncsc2c1", "Tm shift relative to glycine control": "-0.17% (inactive)"}, {"smiles": "Cc1ccc(NC(=O)Cc2nc(COC(=O)C(C)NS(=O)(=O)c3ccc(C)cc3)cs2)cc1", "note": "(configuration not stated)", "Tm shift relative to glycine control": "-1.68% (inactive)"}, {"smiles": "O=C(CSCc1ccc([N+](=O)[O-])cc1)NCCSCc1ccccc1", "Tm shift relative to glycine control": "1.53% (inactive)"}, {"smiles": "O=C(OCC(=O)N1CCc2ccccc21)c1ccc([N+](=O)[O-])cc1", "Tm shift relative to glycine control": "1% (inactive)"}, {"smiles": "COc1cc(C(=O)N2C(=O)c3cccc(N)c3C2=O)cc(OC)c1OC", "Tm shift relative to glycine control": "-1.08% (inactive)"}, {"smiles": "COc1ccc2ccccc2c1CNc1nnnn1C", "Tm shift relative to glycine control": "0.15% (inactive)"}, {"smiles": "CCOc1ccc(N=C2SC(C(=O)O)CC(=O)N2C)cc1", "note": "(configuration not stated)", "Tm shift relative to glycine control": "1.77% (inactive)"}, {"smiles": "COc1ccc(CCNC(=O)Cc2ccc(C)cc2)cc1OC", "Tm shift relative to glycine control": "-3.8% (inactive)"}, {"smiles": "COc1ccc(S(=O)(=O)Nc2ccc(O)c(Sc3nc4ccccc4s3)c2)cc1", "Tm shift relative to glycine control": "11.6% (active)"}, {"smiles": "COCc1nc2ccccc2n1Cc1ccccc1Br", "Tm shift relative to glycine control": "-1.6% (inactive)"}, {"smiles": "CCCOc1ccc(Cl)cc1Nc1nc(NCCO)nc(N2CCCC2)n1", "Tm shift relative to glycine control": "1.78% (inactive)"}, {"smiles": "Cn1cc(Cl)c(C(=O)NNC(=S)Nc2cccc(Cl)c2)n1", "Tm shift relative to glycine control": "-11.3% (inactive)"}, {"smiles": "Nc1ccccc1/C=N\\N=C/c1ccccc1N", "Tm shift relative to glycine control": "10.2% (active)"}, {"smiles": "CN(CC(=O)Nc1cccc(F)c1)C(=O)CC1CCCC1", "Tm shift relative to glycine control": "2.89% (inactive)"}, {"smiles": "CCOc1ccc(C(=O)Nc2c3c(nn2-c2ccccc2)CS(=O)(=O)C3)cc1", "Tm shift relative to glycine control": "-0.47% (inactive)"}, {"smiles": "Oc1c(Br)cc(/C=N/NC(=S)NCC2CCCO2)cc1Br", "note": "(configuration not stated)", "Tm shift relative to glycine control": "1.71% (inactive)"}, {"smiles": "CC1=CC=CC2=N/C(=N\\S(=O)(=O)c3ccc(F)cc3F)c3ccccc3CN12", "Tm shift relative to glycine control": "-0.65% (inactive)"}, {"smiles": "Cc1c(C(=O)Nc2cccc(Cl)c2)cn2c(nc3ccccc32)c1C#N", "Tm shift relative to glycine control": "24.6% (active)"}, {"smiles": "CCOc1cc(-c2noc(CCCC(=O)NC3CCCCC3)n2)ccc1OC", "Tm shift relative to glycine control": "-2.03% (inactive)"}, {"smiles": "CCc1cc(=O)oc2cc(C)cc(OCC(=O)N3CCC[C@@H]3C(=O)O)c12", "Tm shift relative to glycine control": "-2.37% (inactive)"}, {"smiles": "Cc1cccc(C(=O)Nc2ccc(CC(=O)O)cc2)c1", "Tm shift relative to glycine control": "-4.02% (inactive)"}, {"smiles": "O=C(Nc1cccc(S(=O)(=O)NC2=NCCC2)c1)c1ccc(F)cc1F", "Tm shift relative to glycine control": "0.09% (inactive)"}, {"smiles": "O=C1NC(Nc2nc3ccccc3s2)(C(F)(F)F)C(=O)N1C1CCCCC1", "note": "(configuration not stated)", "Tm shift relative to glycine control": "13.7% (active)"}, {"smiles": "CCn1c(SCCC(C)C)nnc1-c1c[nH]c2ccccc12", "Tm shift relative to glycine control": "-26.6% (inactive)"}, {"smiles": "Cc1ccccc1-n1nnnc1SCCCC(=O)c1ccc(F)cc1", "Tm shift relative to glycine control": "3.17% (inactive)"}, {"smiles": "COc1cccc(Nc2nc(N)c([N+](=O)[O-])c(NCc3ccco3)n2)c1", "Tm shift relative to glycine control": "-10.5% (inactive)"}, {"smiles": "CCOc1ccc2nc(/N=C/c3nc(-c4ccccc4)oc3O)sc2c1", "Tm shift relative to glycine control": "38% (active)"}, {"smiles": "COCCN1C2=C(COC(C)(C)C2)C(=S)NC1c1ccccc1", "note": "(configuration not stated)", "Tm shift relative to glycine control": "-0.64% (inactive)"}, {"smiles": "Nc1nonc1-n1nnc(C(=O)N/N=C/c2c[nH]c3ccccc23)c1-c1ccccc1", "Tm shift relative to glycine control": "31.6% (active)"}, {"smiles": "CCCOc1ccc(C(=O)NCCc2ccccc2)cc1", "Tm shift relative to glycine control": "25.8% (active)"}, {"smiles": "COc1ccc(NC(=S)N2CCC(NC(=O)c3cccc(F)c3)CC2)cc1", "Tm shift relative to glycine control": "1.82% (inactive)"}, {"smiles": "Cc1cc(C)c(NC(=O)CSc2nc3ccncc3[nH]2)c(C)c1", "Tm shift relative to glycine control": "-0.53% (inactive)"}, {"smiles": "COc1ccc(C(c2nnnn2Cc2cccs2)N2CCN(c3ccccc3)CC2)cc1OC", "note": "(configuration not stated)", "Tm shift relative to glycine control": "0% (inactive)"}, {"smiles": "CSc1ncccc1C(=O)Nc1ccc(C)cn1", "Tm shift relative to glycine control": "0.09% (inactive)"}]}]}
